High-throughput results from PubChem BioAssay.
Bead autofluor: flagged as autofluorescent in microsphere protease counterscreen; fluorescence intensity (no concentration beside the values); compound autofluorescence counterscreen, microsphere flow cytometry; hits give high values; hit rate 3.1% among 360,000; AID 624483; in the data active means fluorescence intensity above about 16000; inconclusive means no clear call, values can overlap the other calls
Anthrax LF prot: Bacillus anthracis LF protease inhibitors, primary screen, biochemical, multiplex microsphere, MLPCN library; Lethal factor (Bacillus anthracis), P15917; multiplex microsphere protease cleavage assay; inhibition, % at 10 µM; hit rate 0.12% among 360,000
BoNT F protease: BoNT/F light chain protease inhibitors, primary screen, biochemical, flow cytometry, MLPCN library. inhibition, % at 10 µM. AID 588497, 2011. Multiplex microsphere protease cleavage assay. hit rate 0.22% among 360,000. Botulinum neurotoxin type F light chain protease (Clostridium botulinum); in the data active means inhibition above about 35%, passing the limit was not always enough; inconclusive means no clear call, values can overlap the other calls
BoNT A protease: BoNT/A light chain protease inhibitors, primary screen, biochemical, flow cytometry, MLPCN library; AID 588499, 2011; inhibition, % at 10 µM; hit rate 0.17% among 360,000; multiplex microsphere protease substrate cleavage
BJeLR viability: MLPCN primary cell-based screen for lethality selective to Ras in HRASV12 cells | BJeLR (HRASV12) viability, CellTiter-Glo ATP luminescence, 48 h | inhibition, % (test concentration not listed) | hit rate 0.17% among 300,000 | AID 1554, 2009; in the data active means inhibition above about 50%; inconclusive means no clear call, values can overlap the other calls
Of the large screens only hits and unclear results are named; the others gave an inactive call. Sampled rows, rich in hits. Any-hit rate of the full collection: about 3.5%. Unless noted, no stated cut-off is given here; in the data, active means inhibition above about 30%; inconclusive means no clear call, values can overlap the other calls; inactive means below that.

CC(C#N)(NC(=O)CN1CCN(S(=O)(=O)c2cccc(F)c2)CC1)C1CC1 (stereo unspecified)	none (no result: BJeLR viability)
CC(C)CNC(=O)c1cccc(NC(=O)C(C)Oc2ccccc2)c1 (stereo unspecified)	none
COc1ccc(NC(=O)[C@@H]2O[C@H](CO)[C@H](O)[C@H](O)[C@H]2O)cc1F	none (no result: BJeLR viability)
C[C@@H]1CN([C@@H](C)CO)C(=O)c2cc(Br)cnc2O[C@H]1CN(C)C(=O)Nc1ccc2c(c1)OCO2	none (no result: BJeLR viability)
CCCCn1c(N)c(N(CCOC)C(=O)c2cc(C)oc2C)c(=O)[nH]c1=O	none (no result: Bead autofluor, Anthrax LF prot, BoNT F protease, BoNT A protease)
Cc1nc(SCc2cccc(F)c2)[nH]c(=O)c1C#N	Bead autofluor 22061, BoNT A protease inconclusive
CCN(CC)C(=O)C1=C(C)N(Cc2ccccc2)C(=O)C(CC(=O)NCC2CCCCC2)C1 (stereo unspecified)	none (no result: BJeLR viability)
O=C(O)c1ncc(-c2ccccc2)cn1	Bead autofluor 17752
COc1ccccc1C1C(C#N)=C(N)Oc2cc(C)n(CCCn3ccnc3)c(=O)c21 (stereo unspecified)	none
CCCCCCSc1ccc([C@H]2N[C@@](CC(C)C)(C(=O)OC)[C@H]3C(=O)N(CC)C(=O)[C@@H]23)cc1	none
CC1(C)CC(=O)c2cc(OCC(=O)O)ccc2O1	Bead autofluor 24044
Cc1[nH]c2ccccc2c1/C=N/NC(=S)NC(C)C	BoNT A protease 59.2
COc1ccc(NC(=S)Nc2cccc(C(C)=O)c2)cc1OC	BoNT F protease 36
COC(=O)CSc1nnc(CNS(=O)(=O)c2ccc(C)cc2)n1C	none
Cc1ccc(C2CC2C(=O)NNC(=S)Nc2cccc(Cl)c2)cc1 (stereo unspecified)	Bead autofluor 20873
CC1(C(=O)Nc2cnc3ccccc3c2)CCN1Cc1cc2ccccc2o1 (stereo unspecified)	none (no result: BJeLR viability)
COc1cc(C2NC(=O)NC(C)=C2C(=O)NCc2ccccc2)c(Cl)cc1O (stereo unspecified)	none
c1ccn2c(c1)nc1c2nc2ccccn21	Bead autofluor 21237
C#CCOC(=O)c1ccccc1C(=O)OCC#C	none
O=C(NC(=S)Nc1ccc(S(=O)(=O)Nc2ncccn2)cc1)c1ccc(Br)cc1	none
COc1ccc(/C=C/C(=O)c2cc(F)ccc2OC(=O)c2ccccc2C)cc1OC	BJeLR viability 77
CN(C)c1ccc(C(=O)Nc2ccc(S(=O)(=O)NC3=NCCCCC3)cc2)cc1	Bead autofluor 22816
COCCOC(=O)c1c(C)oc2ccc(OCc3ccccc3)cc12	none
COC(=O)c1ccccc1NC(=O)NCc1ccncc1	none
CCCN(CCC)C(C(=O)Nc1cccc(OC)c1)c1ccccc1 (stereo unspecified)	Bead autofluor 22137
O=C(CCl)N(CCCNC(=O)C(F)(F)F)c1ccc([N+](=O)[O-])cc1	BoNT F protease inconclusive, BJeLR viability 115.6
NC(=O)CSc1nnnn1-c1ccc(OC(F)(F)F)cc1	Bead autofluor 23160, BoNT A protease inconclusive
Cc1cccc(C)c1OCC(=O)NCC1COc2ccccc2O1 (stereo unspecified)	none (no result: BJeLR viability)
COCCCn1c(SCC(=O)NC2CCCC2)nnc1-c1ccco1	Bead autofluor 20908 (no result: BJeLR viability)
Cc1nc2oc3c(NCc4ccccc4)ncnc3c2c2c1COC(C)(C)C2	none
COc1ccc(N2C(=O)CC(Nc3ccc(C)cc3)C2=O)cc1 (stereo unspecified)	Bead autofluor 21164, BoNT A protease inconclusive
Cn1c(=O)c([N+](=O)[O-])c(NCCc2ccccc2)c2ccccc21	none
Cc1cccc(N2CCN(Cc3ccc4c(c3)OCO4)CC2)c1C	none
CCSc1nnc(NC(=O)c2ccccc2C)s1	none
O=C(C[n+]1cc(Br)cc2ccccc21)c1ccc(Cl)cc1	BoNT A protease 103.8
O=C(Nc1ccccc1)c1n[nH]c(Cn2cncn2)n1	Bead autofluor 23808
CC(=O)N1CCC2(CC1)CC(=O)c1cc(OCC(=O)NCc3ccco3)ccc1O2	none
O=C(O)c1cc(-c2ccc(/C=C3/SC(=S)N(Cc4ccccc4)C3=O)o2)ccc1Cl	none (no result: BJeLR viability)
Cc1ccc(C(=O)C[n+]2cccc3ccccc32)cc1	BoNT F protease 53.3
COc1ccccc1-n1cnc2cc(NCc3ccccn3)ccc21	Bead autofluor 22276
COc1cccc(N(C(=O)Cn2nnc(-c3ccc(C)cc3)n2)C(C(=O)NC(C)(C)C)c2c[nH]c3ccccc23)c1 (stereo unspecified)	Bead autofluor 23333
CCCCCC(=O)Nc1ccc(-c2csc(N)n2)cc1	none
Cc1ccc(N2CCN(S(=O)(=O)N3CCCCC3)CC2)cc1C	none
CC(C)NC(=S)N/N=C/c1sc(N2CCCCC2)nc1-c1cccs1	BoNT A protease 33
CCC(=O)N1CCC1(C)C(=O)Nc1ncc(C)s1 (stereo unspecified)	none (no result: BJeLR viability)
COc1ccc(Nc2nc(N3CCCC3)nc(N3CCCC3)n2)c(OC)c1	Bead autofluor 20538
CCOc1cc(C(=O)OCC(=O)c2c(N)n(C)c(=O)n(C)c2=O)cc(OCC)c1OCC	Bead autofluor 22161
N#CCCN(CCC#N)c1nncs1	none
COc1cc(CN2CCC(C(=O)NC3CCCC3)CC2)cc(Br)c1O	Bead autofluor 23761
CSc1ccc(-c2nc(CSCC(=O)N3CCOCC3)c(C)o2)cc1	Bead autofluor 22931, BoNT A protease inconclusive
Cc1ccc(-c2csc3ncnc(SCC(=O)Nc4nnc(C)s4)c23)cc1	Bead autofluor 21425, BoNT A protease inconclusive
Cc1ccc2nsnc2c1S(=O)(=O)NCc1ccncc1	none
CC1CCC(NC(=O)c2cc(S(=O)(=O)N3CCCCC3)ccc2N2CCOCC2)CC1 (stereo unspecified)	none (no result: BJeLR viability)
CSc1ccc(/C=C/C(=O)OCC(=O)NC2CCCC2)cc1	none (no result: BJeLR viability)
Cn1nc(C(F)(F)F)c(C(=O)Nc2ccc(F)cc2F)c1Sc1ccc(Cl)cc1	none
CCCCCCN1C[C@@H](O)[C@H](n2cc(COC(=O)c3ccccc3)nn2)C[C@@H]1c1ccc(C)cc1	none (no result: BJeLR viability)
COc1ccc(Nc2nc(N)nc(C(F)(F)F)n2)c(OC)c1	Bead autofluor 17527
CCOC(=O)C(C)NC(=O)CCc1nnc2ccc(N3CCC(C)CC3)nn12 (stereo unspecified)	BoNT F protease 37
O=C(O)c1ccc2nc(CO)[nH]c2c1	none
COCCNC(=O)C1(C)CCCN(Cc2cn(C)c3ccccc23)C1 (stereo unspecified)	none (no result: BJeLR viability)
